Assay outcomes (PubChem)
Rows were chosen to be rich in hits. Some 8.5% of all compounds tested hit in one or more screens of this group.
GoLoco inh red: RGS12 GoLoco-Gai1 interaction inhibition; P63096; Gai1:RGS12 GoLoco peptide FP, rhodamine, 10 min; Potency, µM (top dose mostly 61.6 µM), most hits filed as inhibitors; hit rate 0.44% among 230,000; AID 880; active = well fitted inhibition curve with a large enough effect, not every such curve was filed as active; inactive = no such curve, though single readings can be large or run the other way; note: nearly all actives have a fitted effect of over 30% in size
Target sequence (P63096 whole entry, looked up): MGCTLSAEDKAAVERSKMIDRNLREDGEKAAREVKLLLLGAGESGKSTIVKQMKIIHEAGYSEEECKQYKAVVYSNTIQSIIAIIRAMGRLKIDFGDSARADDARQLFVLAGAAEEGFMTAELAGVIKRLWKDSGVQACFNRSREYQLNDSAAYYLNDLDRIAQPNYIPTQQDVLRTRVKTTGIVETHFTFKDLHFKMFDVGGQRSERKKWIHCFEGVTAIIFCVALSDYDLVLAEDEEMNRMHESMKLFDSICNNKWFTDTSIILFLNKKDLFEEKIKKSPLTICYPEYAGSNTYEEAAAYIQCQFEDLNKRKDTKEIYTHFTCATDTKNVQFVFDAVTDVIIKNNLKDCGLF
KDM4E inh: blocks human JMJD2E demethylase activity. B2RXH2. JMJD2E catalytic domain, FDH-coupled NADH fluorescence (FDH is formaldehyde dehydrogenase). Potency, µM (highest dose often 57.1 µM), usual class: inhibitors. hit rate 1.6% among 230,000; note: nearly all actives have a fitted effect of over 50% in size
Coupling enz: coupling enzyme interference in Giardia aldolase counter-screen. coupling enzyme system counterscreen, AmpLite Red fluorescence. activity change, negative = inhibition, % at 58.2 µM, hits read low. hit rate 0.67% among 290,000; in the data active = activity change below about -30%
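Counterscreen lacking aldolase: glyceraldehyde-3-phosphate coupling-enzyme reagent preincubated 10 min at RT with compound (at 57.5 uM final), then substrate/coupling system with AmpLite Red added; fluorescence read at 525/598 nm after 20 min RT.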
NPSR antagonist: antagonists of human neuropeptide S receptor cAMP signaling | Q6W5P4 | CHO-NPSR cells, cAMP TR-FRET, antagonist mode | Potency, µM (titrated, usually from 38.3 µM), usual class: inhibitors | hit rate 1% among 220,000 | AID 1461; active = well fitted curve in the direction sought with a large enough effect; inconclusive = small, poorly fitted or top-dose-only effect, or another doubt; inactive = no such curve, though single readings can be large; an effect the other way counts as inactive or inconclusive; note: nearly all actives have a fitted effect of over 50% in size
Target sequence (Q6W5P4 whole entry, looked up): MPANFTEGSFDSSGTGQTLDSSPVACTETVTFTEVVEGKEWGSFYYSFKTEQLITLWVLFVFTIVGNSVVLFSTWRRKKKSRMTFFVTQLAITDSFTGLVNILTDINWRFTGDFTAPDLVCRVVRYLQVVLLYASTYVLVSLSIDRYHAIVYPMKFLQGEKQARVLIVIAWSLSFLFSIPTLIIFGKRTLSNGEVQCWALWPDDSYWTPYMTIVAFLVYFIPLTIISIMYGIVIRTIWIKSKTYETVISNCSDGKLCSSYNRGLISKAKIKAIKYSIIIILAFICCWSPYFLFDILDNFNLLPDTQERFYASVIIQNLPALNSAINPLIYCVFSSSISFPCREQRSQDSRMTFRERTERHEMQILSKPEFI
Sfp PPTase inh: Sfp phosphopantetheinyl transferase inhibition; Biochemical Sfp PPTase activity, qHTS; Q9F4F7; Potency, µM, hits mostly inhibitors; AID 1490; hit rate 3.5% among 310,000; active = well fitted curve in the direction sought with a large enough effect; inconclusive = small, poorly fitted or top-dose-only effect, or another doubt; inactive = no such curve, though single readings can be large; an effect the other way counts as inactive or inconclusive;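 note: the enzyme is Sfp with the accession as filed and its product quenches rhodamine fluorescence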
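Sfp 15 nM + cpd, 15 min RT; start w/ rhodamine-CoA 5 uM, BHQ-2-YbbR 12.5 uM (final); 50 mM Hepes pH 7.6, 10 mM MgCl2, 0.01% NP-40, 0.01% BSA; read 525/598 nm at 0 and 30 min.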
ALDH1A1 block: inhibitors of human aldehyde dehydrogenase 1A1 | Purified ALDH1A1, NADH fluorescence, propionaldehyde substrate | hit rate 7.3% among 220,000 | Potency, µM (doses to about 75.3 µM), usual class: inhibitors | AID 1030
Of the large screens only hits and unclear results are named; the others gave an inactive call; ! = not confirmed by another sample. Unless noted, calls come from the whole dose curve; as a rule, active = well fitted inhibition curve with a large enough effect (not every such curve was filed as active); inconclusive = small, poorly fitted or top-dose-only effect, or another doubt; inactive = no such curve, though single readings can be large or run the other way.

Cc1cccc(NC2=C(C#N)C(=O)NC3(CCCC3)S2)c1	Sfp PPTase inh 17.8µM
CCOC(=O)NC(=O)C(=CNc1ccc(C)cc1)C(=O)NC(=O)OCC	none
COc1ccc(-n2c(SCC(=O)N3CCCCC3)nc(O)cc2=O)cc1	ALDH1A1 block 22µM
c1ccc(COn2c(-c3ccccc3)nc3c2CCc2nonc2-3)cc1	KDM4E inh inconclusive, NPSR antagonist inconclusive, ALDH1A1 block 8.9µM (no result: GoLoco inh red)
CC(=O)Oc1ccc(C(=O)Nc2ccc(C3(C#N)CCCC3)cc2)cc1	none (no result: GoLoco inh red, KDM4E inh, NPSR antagonist, ALDH1A1 block)
Cc1ccc(C(=O)NC2CC3CCCC(C2)N3C(=S)NCc2ccco2)cc1 (stereo not drawn)	Sfp PPTase inh 45µM, ALDH1A1 block 22µM
CCOC(=O)C1=C(SCC(=O)Nc2ccccc2)NC(=O)C(C#N)C12CCCCC2 (stereo not drawn)	ALDH1A1 block 12.6µM
CC(C)(C)OC(=O)NC(Cc1ccccc1)C(O)c1ccco1 (stereo not drawn)	none (no result: GoLoco inh red, KDM4E inh, NPSR antagonist, ALDH1A1 block)
CCCC(c1nnnn1Cc1ccc(OC)cc1)N1CCN(C(=O)c2ccco2)CC1 (stereo not drawn)	none (no result: GoLoco inh red, KDM4E inh, NPSR antagonist, ALDH1A1 block)
N#C/C(=C\c1cn[nH]c1-c1ccc(Cl)cc1)C(=O)NCc1ccccc1	ALDH1A1 block 22.4µM
O=C1C(Nc2ccccc2)=C(NS(=O)(=O)c2ccccc2)C(=O)c2ccccc21	none
Cc1ccc(Cn2cc(/C=N/Nc3ccc([N+](=O)[O-])cn3)c3ccccc32)cc1	ALDH1A1 block 10µM
Cc1cc2c(cc1C)C(c1ccccc1OC(C)C)CC(=O)N2 (stereo not drawn)	none (no result: GoLoco inh red, KDM4E inh, NPSR antagonist, ALDH1A1 block)
COCCNc1nc2nonc2nc1N(C)Cc1cccc2cnccc12	ALDH1A1 block 5µM
O=C(c1c[nH]c(C(=O)C(Cl)(Cl)Cl)c1)c1ccc(F)cc1Cl	ALDH1A1 block 1µM
N#C/C(=C\c1ccc([N+](=O)[O-])o1)c1nc2ccccc2[nH]1	KDM4E inh inconclusive, NPSR antagonist 4µM
O=C(Nc1ccc(Br)cc1)c1cc(Br)c(Br)s1	none (no result: GoLoco inh red, KDM4E inh, Coupling enz, NPSR antagonist, ALDH1A1 block)
Cn1c(=O)n(CCc2ccccc2)c(=O)c2c1nc1n2CCCN1CCc1ccccc1	NPSR antagonist inconclusive, ALDH1A1 block 11.2µM
COc1cccc(COC(=O)C2CC(=O)N(Cc3ccco3)C2)c1OC (stereo not drawn)	none (no result: GoLoco inh red, KDM4E inh, Coupling enz, NPSR antagonist, ALDH1A1 block)
COc1cc(OC)cc(C(=O)N[C@H](C(=O)OCC(=O)Nc2sccc2C#N)C(C)C)c1	ALDH1A1 block 28µM
O=C(Nc1nccs1)c1ccc(Cl)c([N+](=O)[O-])c1	none (no result: GoLoco inh red, KDM4E inh, NPSR antagonist, ALDH1A1 block)
Cc1noc(C)c1CSCC(=O)N1CCN(c2ccc([N+](=O)[O-])cc2)CC1	ALDH1A1 block 22µM
Cc1ccccc1OCC(=O)NC(=S)Nc1ccc(N2CCOCC2)c(Cl)c1	ALDH1A1 block inconclusive
O=C(CN(C(=O)C1CSC(=O)C1)c1cccc(F)c1)NCc1ccc2c(c1)OCO2 (stereo not drawn)	none (no result: GoLoco inh red, KDM4E inh, NPSR antagonist, ALDH1A1 block)
Nc1ccc(Nc2nc(-c3ccncc3)cs2)cc1	NPSR antagonist inconclusive, ALDH1A1 block 22µM
CCc1c(C)sc(NC(=O)Cn2nc(C)c([N+](=O)[O-])c2C)c1C(N)=O	Sfp PPTase inh 11µM, ALDH1A1 block 7.1µM
Cc1ccnc(Sc2ccc([N+](=O)[O-])cc2[N+](=O)[O-])n1	ALDH1A1 block inconclusive
Cc1cccc(C(=O)O/N=C(\N)CS(=O)(=O)c2ccccc2)c1	none (no result: GoLoco inh red, KDM4E inh, Coupling enz, NPSR antagonist, ALDH1A1 block)
CC[C@H](C)[C@@H](NC(=O)O[C@@H]1C(=O)c2cc(Br)ccc2O[C@H]1c1ccc2c(c1)OCO2)C(=O)OC	ALDH1A1 block 25.1µM!
O=C(CCCOc1ccc(Cl)cc1)N1CCCCC1	none
CN(C)CC1CCCCC1OC(=O)/C=C/c1ccccc1 (stereo not drawn)	none (no result: ALDH1A1 block)
CCOc1ccc2nc3sc(C(=O)N4CCOCC4)c(N)c3cc2c1	Sfp PPTase inh 32µM
COc1ccc(-n2c3c(cc(C(=O)NNc4ccccc4C)c2=O)C(=O)CC(C)(C)C3)cc1	ALDH1A1 block 20µM
CC(O)c1nc2ccccc2n1CCCOc1ccccc1 (stereo not drawn)	none (no result: ALDH1A1 block)
Cc1cc(C)c2oc(C(=O)N3CCN(C)CC3)cc(=O)c2c1	none (no result: GoLoco inh red, KDM4E inh, NPSR antagonist, ALDH1A1 block)
Cc1ccc(C(=O)Nc2ccccc2C(=O)O)cc1NC(=O)COc1c(C)cccc1C	ALDH1A1 block 8.91µM
CCCCNc1nc(C#N)nc(Nc2ccccc2)n1	none (no result: GoLoco inh red, KDM4E inh, NPSR antagonist, Sfp PPTase inh, ALDH1A1 block)
NC(=O)CS(=O)C[C@H](N)C(=O)O (stereo partly drawn)	none (no result: KDM4E inh, Coupling enz, NPSR antagonist, Sfp PPTase inh)
CC(C)NS(=O)(=O)c1ccc(CCC(=O)Nc2ccc3c(c2)OCO3)cc1	ALDH1A1 block 0.4µM
O=c1cc(-c2ccccc2)oc2ccccc12	none (no result: KDM4E inh, Coupling enz, NPSR antagonist, Sfp PPTase inh)
CCCCCCCCCCOC(=O)Cn1c(COc2ccc(Cl)cc2)[n+](C)c2ccccc21	Sfp PPTase inh 25.1µM (no result: GoLoco inh red, KDM4E inh, NPSR antagonist, ALDH1A1 block)
CCCNC(=O)C1(O)c2cc(Br)ccc2NC(=O)N1c1ccc(Cl)cc1 (stereo not drawn)	none (no result: GoLoco inh red, KDM4E inh, NPSR antagonist, ALDH1A1 block)
Cc1ccc(S(=O)(=O)NCC(C)n2nc(C)nc2C)cc1 (stereo not drawn)	none (no result: GoLoco inh red, KDM4E inh, NPSR antagonist, ALDH1A1 block)
Cc1cc(-c2cccs2)c(C#N)c(=S)[nH]1	KDM4E inh inconclusive, Sfp PPTase inh 20µM (no result: ALDH1A1 block)
Cc1ccc(C)c(NC(=O)CSc2nnc([C@@H]3CCCN3C(=O)OC(C)(C)C)o2)c1	none (no result: GoLoco inh red)
O=C(N/N=C/c1ccccn1)c1sc2ccccc2c1Cl	KDM4E inh inconclusive, ALDH1A1 block 11µM
O=C(Nc1cc(C(F)(F)F)ccc1Cl)C(Sc1n[nH]c(=O)[nH]c1=O)c1ccccc1 (stereo not drawn)	NPSR antagonist inconclusive (no result: ALDH1A1 block)
CCN(CC)c1ccc(S(=O)(=O)N2CCOCC2)cc1NC(=O)CN1CCN(Cc2ccccc2)CC1	KDM4E inh 28µM, Sfp PPTase inh 79µM (no result: ALDH1A1 block)
Cc1ccc(C(=O)NC(=S)Nc2cccnc2Cl)cc1	Sfp PPTase inh 56.2µM (no result: GoLoco inh red, KDM4E inh, NPSR antagonist, ALDH1A1 block)
O=C(CN1CCOCC1)N/N=C/c1cccc2ccccc12	none (no result: GoLoco inh red, KDM4E inh, NPSR antagonist, ALDH1A1 block)
O=c1[nH]c(-c2ccc(O)cc2)nc2scc(-c3cccs3)c12	KDM4E inh inconclusive, ALDH1A1 block inconclusive
O=C(CCc1nc2ccccc2s1)OCC(=O)c1ccccc1	ALDH1A1 block inconclusive
Cc1c(C(N)=O)sc2ncn(CC(=O)N(C)C3CCCCC3)c(=O)c12	none (no result: GoLoco inh red, KDM4E inh, NPSR antagonist, ALDH1A1 block)
O=C(O)CSc1n[nH]c(=O)[nH]c1=O	none (no result: KDM4E inh, Coupling enz, NPSR antagonist, Sfp PPTase inh)
